High-throughput results: PubChem BioAssay, several laboratories
PrPC TRFRET: cell surface PrPC inhibition, primary TR-FRET screen. 370,000 tested, 0.43% active. inhibition, % at 13.8 µM. AID 720596. P04156. TR-FRET read-out; in the data active = inhibition above about 24%; note: 0% = median of the test wells and 100% = reference compound wells
RecA intein inh: Mtb RecA intein splicing inhibition. cell-free RecA intein splicing, fluorescence. 290,000 tested, 0.75% active. inhibition, % (no concentration beside the values). P9WHJ3; in the data active = inhibition above about 30%;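 note: 0% = vehicle wells and 100% = reference inhibitor control wells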
GDH-TPI counter: counter-screen for M. tuberculosis FBA inhibitors: GDH-TPI coupled enzymes; GDH-TPI coupled enzyme counterscreen, NADH absorbance; inhibition, % at 4.8 µM; 360,000 tested, 1.2% active; in the data active = inhibition above about 30%;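 note: 0% = DMSO wells and 100% = wells lacking the enzyme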
BJeLR viability: kills HRASV12-expressing BJeLR cells. BJeLR (HRASV12) viability, CellTiter-Glo ATP luminescence, 48 h. inhibition, % (concentration not given with the values). 300,000 tested, 0.17% active; in the data active = inhibition above about 50%
Mtb FBA inh: Mtb fructose-bisphosphate aldolase inhibition. AID 588726. inhibition, % at 1 µM. purified M. tuberculosis FBA, fluorescence read-out. 360,000 tested, 2.3% active; in the data active = inhibition above about 27%;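 note: 0% = vehicle and 100% = reference inhibitor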
PrPC confirm: cell surface PrPC inhibition, TR-FRET confirmation; cell surface PrPC level; shares compounds with PrPC TRFRET; 1,500 tested, 65% active; inhibition, % at 13.8 µM; in the data active = inhibition above about 25%
LD9 cytotox: LD9 cell cytotoxicity, PrPc inhibitor counter-screen | inhibition, % at 13.8 µM | 1,500 tested, 29% active | AID 743201 | LD9 cells cytotoxicity, luminescence viability | shares compounds with PrPC TRFRET; in the data active = inhibition above about 9.5%
An asterisk follows results filed as active; . = not tested or not shown. Compounds with a hit are over-represented: about 4.2% of the library has one in this group of screens.

SMILES	PrPC TRFRET	RecA intein inh	GDH-TPI counter	BJeLR viability	Mtb FBA inh	PrPC confirm	LD9 cytotox
CCOC(=O)CCc1c(C)c2ccc(OC3CCCCC3=O)c(C)c2oc1=O (stereo unspecified)	1	-2	8	-12	23	.	.
COC(=O)C[C@@H]1CC[C@H]2[C@H](COc3ccc(NC(=O)c4ccc(OC)cc4)cc3C(=O)N2C)O1	-2	.	.	.	.	.	.
COC(=O)NNC(=O)COc1ccc2ccccc2c1Br	34*	2	-3	-2	10	49*	-1
CCCCCC(=O)NC1CCCCN(C)C1=O (stereo unspecified)	3	.	.	.	.	.	.
CCCCc1cc(=O)oc2c(C)c(OCC(=O)NCCN3CCOCC3)ccc12	-3	0	22	0	20	.	.
CC1CC(N(C(=O)c2ccc(Cl)cc2)c2ccccc2)c2ccccc2N1C(=O)c1ccco1 (stereo unspecified)	25*	8	0	-1	-1	13	-3
COc1ccc(Cn2c(-c3ccccc3C)nc3c(c(=O)c4ccccc4n3C)c2=O)cc1	53*	1	-16	6	3	9	-1
Cc1cc(C)nc(SCC(=O)Nc2ccnc3ccccc23)n1	46*	-2	5	22	0	43*	16*
Cn1c2ccccc2c(=O)c2ccc(C#Cc3ccc(N)cc3)cc21	29*	-32	27	-9	12	53*	19*
CCC[C@H]1[C@@H](OC(=O)NCc2ccc(Cl)c(Cl)c2)CC[C@@]23CCCN2C(=O)CCC[C@@H]13	-1	.	.	.	.	.	.
Cc1nnc(NC(=O)CSc2nc(C(C)C)nc3ccccc23)s1	29*	-1	2	8	-3	78*	-4
O=c1oc2ccccc2c(O)c1[C@H]1c2ccc(O)cc2Oc2c1c(=O)oc1ccccc21	41*	-5	23	2	-1	57*	-10
Cc1ccc(-n2c(SCc3cccc(F)c3)nc3sc4c(c3c2=O)CCCC4)cc1	7	.	.	.	.	.	.
O=C(COc1ncnc2ccccc12)Nc1cccc(S(=O)(=O)N2CCOCC2)c1	7	-7	-16	9	-3	.	.
C=CCN1[C@H](CO)[C@H](c2ccccc2)[C@@H]1C#N	-7	.	.	.	.	.	.
CCC(Sc1ccc2nnc(-c3ccc(F)cc3)n2n1)C(=O)O (stereo unspecified)	38*	0	7	11	9	58*	-8
CC(COc1ccc(C(F)(F)F)cc1)CN1CCC(C(O)(c2ccccc2)c2ccccc2)CC1 (stereo unspecified)	-10	.	.	.	.	.	.
CCOc1ccc(S(=O)(=O)NCC2CCCO2)c2ccccc12 (stereo unspecified)	-8	1	-6	-7	0	.	.
Cc1cc(C)c(S(=O)(=O)Nc2cccc(S(=O)(=O)N3CCOCC3)c2)c(C)c1	27*	-1	-2	0	-2	18	-10
COc1ccccc1C(c1nnnn1CCc1ccccc1)N1CCN(c2ccccc2)CC1 (stereo unspecified)	-5	10	-5	-4	2	.	.
COc1ccc(N2CCN(c3oc(-c4ccco4)nc3C#N)CC2)cc1	7	-1	21	0	-3	.	.
Brc1ccc2ncnc(NCc3ccccc3)c2c1	48*	12	10	10	-5	50*	12*
COc1ccc(N2CCN(CCCNC(=O)C3CCC(CNc4nc(=S)[nH]c5ccccc45)CC3)CC2)cc1 (stereo unspecified)	33*	-1	4	0	1	28*	14*
CC(C)(C)C(=O)c1cnc(Nc2ccccc2Cl)s1	28*	5	16	-2	1	36*	1
Cc1coc2c(C)c3oc(=O)c(CC(=O)N[C@@H](CC(C)C)C(=O)O)c(C)c3cc12	8	2	7	9	13	.	.
SMILES	PrPC TRFRET	RecA intein inh	GDH-TPI counter	BJeLR viability	Mtb FBA inh	PrPC confirm	LD9 cytotox
Cc1nc2ccc(NC(=O)c3ccc(F)cc3Cl)cc2c(=O)[nH]1	-3	.	.	.	.	.	.
CC1CN(c2ccc(Cl)cc2)c2nc3c(c(=O)[nH]c(=O)n3C)n2C1 (stereo unspecified)	38*	0	8	-7	3	2	-3
Cc1cc(NCCCn2ccnc2)n2nc(C)c(-c3ccc(Cl)cc3)c2n1	44*	8	6	-4	11	2	9.7*
CN(C)c1ccc(/C=C2/SC(=O)N(CCN=C3NS(=O)(=O)c4ccccc43)C2=O)cc1	-4	-3	-4	1	-19	.	.
COc1ccc(/C=C/C(=O)OCC(=O)c2c(N)n(C)c(=O)n(C)c2=O)cc1	7	-1	16	-2	-4	.	.
CCCCCCn1c(=O)n2n(c1=O)C[C@]1(OC(=O)Nc3cccs3)CN(S(=O)(=O)c3ccc(C)cc3)C[C@]1(O)C2	25*	.	19	.	5	5	0
CN(NC1OC(=O)c2ccccc21)c1ccc(C(F)(F)F)cc1[N+](=O)[O-] (stereo unspecified)	-4	-1	4	-1	-4	.	.
CCCCCCCCN1C(=O)[C@@H](CC(=O)NCCCOC)C[C@@]2(C(=O)OC)C1=C[C@H](COCc1ccccc1)O[C@@H]2C	0	.	.	.	.	.	.
O=C1C2C3C=CC(C3)C2C(=O)N1c1ccc(-c2nc(-c3ccccc3)nc3ccccc23)cc1 (stereo unspecified)	1	.	.	.	.	.	.
